According to PubChem BioAssay AID376 (PDSP, 2006):
The whole screen tested about 2,000 compounds, of which about 250 (12%) were called active. Many of the other results were omitted from the sample, so actives are more common in it than they were. Unmarked numbers belong to inactive results. Cut-off read from the data, not from the text of the source: active = hERG blockade below about -20% or above about 20%; inactive = in between.

target: Voltage-gated inwardly rectifying potassium channel KCNH2 (Homo sapiens) (UniProt Q12809); assay: modulators of KCNH2 ion channel function, cellular (AID 376); conditions: hERG-expressing cells, channel activity single-concentration screen; concentration not given here;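 note: 0% = buffer alone and 100% = reference blocker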
Sequence (Q12809 whole entry, looked up): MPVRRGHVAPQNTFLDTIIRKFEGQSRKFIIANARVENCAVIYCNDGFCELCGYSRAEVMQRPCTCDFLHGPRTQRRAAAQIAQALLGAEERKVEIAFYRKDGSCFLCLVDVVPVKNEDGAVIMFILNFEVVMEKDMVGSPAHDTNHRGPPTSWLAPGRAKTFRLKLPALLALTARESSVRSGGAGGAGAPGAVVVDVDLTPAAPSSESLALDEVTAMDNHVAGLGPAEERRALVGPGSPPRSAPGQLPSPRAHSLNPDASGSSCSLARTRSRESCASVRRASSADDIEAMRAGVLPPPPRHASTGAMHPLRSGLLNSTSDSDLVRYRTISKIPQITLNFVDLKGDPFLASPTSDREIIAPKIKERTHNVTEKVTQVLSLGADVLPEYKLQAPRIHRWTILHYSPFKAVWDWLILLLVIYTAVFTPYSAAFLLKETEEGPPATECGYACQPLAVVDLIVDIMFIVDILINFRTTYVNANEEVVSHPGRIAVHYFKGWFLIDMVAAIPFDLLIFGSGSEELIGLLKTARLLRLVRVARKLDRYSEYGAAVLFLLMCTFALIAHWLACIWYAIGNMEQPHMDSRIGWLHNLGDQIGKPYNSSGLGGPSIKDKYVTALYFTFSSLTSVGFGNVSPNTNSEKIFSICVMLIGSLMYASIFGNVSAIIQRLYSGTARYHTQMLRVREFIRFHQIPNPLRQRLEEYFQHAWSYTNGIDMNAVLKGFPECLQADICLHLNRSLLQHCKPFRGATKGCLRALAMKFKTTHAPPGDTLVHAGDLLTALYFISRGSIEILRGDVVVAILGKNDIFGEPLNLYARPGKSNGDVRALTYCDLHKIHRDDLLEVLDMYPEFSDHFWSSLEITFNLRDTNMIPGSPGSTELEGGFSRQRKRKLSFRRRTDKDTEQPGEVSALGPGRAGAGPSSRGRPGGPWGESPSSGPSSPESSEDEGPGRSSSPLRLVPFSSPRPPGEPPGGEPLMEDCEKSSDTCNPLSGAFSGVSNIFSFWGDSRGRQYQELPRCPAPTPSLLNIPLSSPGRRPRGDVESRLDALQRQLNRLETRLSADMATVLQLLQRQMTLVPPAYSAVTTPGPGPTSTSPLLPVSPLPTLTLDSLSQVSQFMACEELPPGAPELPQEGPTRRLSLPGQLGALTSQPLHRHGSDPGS

Q: How did the hERG blockade turn out when `NC1(P(=O)(O)O)CCCCC1` was run?
A: The hERG blockade was -4.89%.

Q: Which hERG blockade does the source give for `COc1cc2c(cc1OC)C13CCN4CC5=CCOC(CC(=O)O)C(C5CC41)C3N2` (centres undefined) here?
A: Its hERG blockade is 2.07%.

Q: Which hERG blockade does the source give for `N=C(N)n1cc(C=NN=C(N)N)cn1` here?
A: Its hERG blockade is 47.3% (active).

Q: For `NCC(O)CSP(=O)(O)O` (centres undefined), which hERG blockade is on record?
A: Its hERG blockade is -13.3%.

Q: `COc1cc2c3cc1Oc1c(O)c(OC)cc4c1C(Cc1ccc(cc1)Oc1cc(ccc1O)CC3N(C)CC2)N(C)CC4` (centres undefined) was tested. Which hERG blockade did it give?
A: Its hERG blockade is 38.6% (active).

Q: With `CCC1C2Cc3ccc(O)cc3C1(CC)CCN2C` (centres undefined) as the compound, how does the hERG blockade read?
A: The hERG blockade was 1.71%.

Q: `c1nc(N2CC2)c2cnn(C3CCCCO3)c2n1` (centres undefined) was tested. Which hERG blockade did it give?
A: The hERG blockade was 4.58%.

Q: For `COc1ccc(CC2C(=O)NC(C)C(=O)N(C)C3C(=O)N(C)C(Cc4ccc(O)c(c4)Oc4ccc(cc4)C3O)C(=O)NC(C)C(=O)NC(C)C(=O)N2C)cc1` (centres undefined), which hERG blockade is on record?
A: The hERG blockade was 6.31%.

Q: Which hERG blockade does the source give for `N#CS.N=C=S.N=C=S.[Cu+2].[NH2-].[NH2-].[NH2-].[NH2-].c1ccc2ncccc2c1` here?
A: Its hERG blockade is 6.79%.

Q: How did the hERG blockade turn out when `CSCCC(N)P(C)(=O)O` (centres undefined) was run?
A: The hERG blockade was -4.74%.

Q: Which hERG blockade does the source give for `Cc1ncc([N+](=O)[O-])n1CCN=[N+]=[N-]` here?
A: The hERG blockade was -3.49%.

Q: How did the hERG blockade turn out when `CS(=N)(=O)CCC(N)P(=O)(O)O` (centres undefined) was run?
A: The hERG blockade was -8.23%.

Q: For `Nc1nc2c(ncn2C2OC(CO)C(O)C2O)c(=[SH+])[nH]1.O=[N+]([O-])c1ccc(O)[c]([Hg])c1` (centres undefined), which hERG blockade is on record?
A: The hERG blockade was 5.92%.

Q: With `c1ccc(C[N+]23CN4CN(CN(C4)C2)C3)cc1` as the compound, how does the hERG blockade read?
A: Its hERG blockade is -14.9%.

Q: For `CC(C)CCC1(CCN)C(=O)NC(=O)NC1=O`, which hERG blockade is on record?
A: Its hERG blockade is -21.5% (active).

Q: `NC(Cc1ccccc1)P(=O)(O)O` (centres undefined) was tested. Which hERG blockade did it give?
A: The hERG blockade was 1.7%.

Q: Which hERG blockade does the source give for `O.O.[NH-]C1(C(=O)O)CCCC1.[NH-]C1(C(=O)O)CCCC1.[Ni+2]` here?
A: Its hERG blockade is 1.76%.

Q: Which hERG blockade does the source give for `Cc1ccc(C2(c3ccc(C)c(O)c3C)CCN(C)CC2)c(C)c1O` here?
A: The hERG blockade was 21.1% (active).

Q: For `CC12Cc3cnc(-c4ccccc4)nc3CC1CCC1C2CCC2(C)C1CCC2(C)O` (centres undefined), which hERG blockade is on record?
A: Its hERG blockade is 6.41%.

Q: For `O=C(O)C1[O][Sb][O]C(C(=O)O)C1O` (centres undefined), which hERG blockade is on record?
A: Its hERG blockade is -9.98%.

Q: Which hERG blockade does the source give for `CCNC(C)(C)C(SS)c1ccc(Br)cc1` (centres undefined) here?
A: The hERG blockade was -7.7%.

Q: How did the hERG blockade turn out when `COC(=O)C1c2cc3c(c(O)c2C(O)CC1(C)O)C(=O)c1c(O)cc2c(c1C3=O)OC1OC2(C)C(O)C(N(C)C)C1O` (centres undefined) was run?
A: Its hERG blockade is 18.4%.

Q: `O=C(O)C1C2c3ccccc3C(c3ccccc32)C1C(=O)NCC1CC1` (centres undefined) was tested. Which hERG blockade did it give?
A: Its hERG blockade is -8.3%.

Q: For `CCNCCC1(CC)C(=O)NC(=O)NC1=O`, which hERG blockade is on record?
A: The hERG blockade was -21.7% (active).

Q: Which hERG blockade does the source give for `CC1(C)CC(=N[N-]C(N)=[SH+])CC(C)(C)N1.CC1(C)CC(=N[N-]C(N)=[SH+])CC(C)(C)N1.[Ni]` here?
A: Its hERG blockade is -0.871%.

Q: How did the hERG blockade turn out when `CCC1(CCSC(=N)N)C(=O)NC(=O)NC1=O` was run?
A: Its hERG blockade is -24.7% (active).

Q: How did the hERG blockade turn out when `CC1(C)CCC(C)(C)c2c1ccc(O)c2Cc1c(O)ccc2c1C(C)(C)CCC2(C)C` was run?
A: The hERG blockade was -7.52%.

Q: How did the hERG blockade turn out when `COc1cc2c(cc1O)CC1c3c(cc(O)c(OC)c3-2)CCN1C` (centres undefined) was run?
A: The hERG blockade was 4.49%.

Q: Which hERG blockade does the source give for `CC12CCC(CN(CCC[N+](C)(C)C)C1)C2(C)C` (centres undefined) here?
A: Its hERG blockade is 4.55%.

Q: For `CC(=O)OC1CC2(C)C(=CC1C1SCCS1)CCC1C2CCC2(C)C(OC(C)=O)CCC12` (centres undefined), which hERG blockade is on record?
A: Its hERG blockade is 4.12%.

Q: Which hERG blockade does the source give for `O=c1[nH]c2ccccc2n1CCCN1CCC(n2c(=O)[nH]c3cc(Cl)ccc32)CC1` here?
A: The hERG blockade was 67.7% (active).

Q: Which hERG blockade does the source give for `O=C(O)CC1OCC=C2CN3CCC45c6ccccc6NC4C1C2CC35` (centres undefined) here?
A: The hERG blockade was -7.07%.

Q: For `CCC1=C(CC2NCCc3cc(OC)c(OC)cc32)CC2c3ccccc3CCN2C1` (centres undefined), which hERG blockade is on record?
A: The hERG blockade was 46% (active).

Q: With `CC(C)=CC1C(C(=O)OCc2cc3c(cc2Cl)OCO3)C1(C)C` (centres undefined) as the compound, how does the hERG blockade read?
A: The hERG blockade was 1.35%.

Q: `COc1cc2ccccc2c2cc([N+](=O)[O-])oc12` was tested. Which hERG blockade did it give?
A: The hERG blockade was 15.9%.

Q: How did the hERG blockade turn out when `CC(Br)(C(=O)O)C(Br)C(=O)O` (centres undefined) was run?
A: The hERG blockade was 11.1%.

Q: Which hERG blockade does the source give for `S=P(C1CCCCC1)(C1CCCCC1)C(c1cccnc1)N1CCCC1` (centres undefined) here?
A: The hERG blockade was 1.56%.

Q: Which hERG blockade does the source give for `CC1CCC2N(C1)CC1C3(O)CC45OC6(O)C(O)CCC4(C)C6CCC5C3(O)CC(O)C1(O)C2(C)O` (centres undefined) here?
A: The hERG blockade was 12.9%.

Q: How did the hERG blockade turn out when `c1cncc(CNCCN2CCNCC2)c1` was run?
A: Its hERG blockade is -8.8%.

Q: For `NCCc1ccc(S(=O)(=O)O)cc1[N+](=O)[O-]`, which hERG blockade is on record?
A: The hERG blockade was 2.55%.

Q: `NC(Cc1c[nH]c2cc([N+](=O)[O-])ccc12)C(=O)O` (centres undefined) was tested. Which hERG blockade did it give?
A: The hERG blockade was -0.372%.

Q: `O=[As](O)(O)c1ccc(NCc2ccccc2)cc1` was tested. Which hERG blockade did it give?
A: Its hERG blockade is -4.95%.

Q: Which hERG blockade does the source give for `O=c1[nH]cnc2[nH]cc(CN3CCCCC3)c12` here?
A: The hERG blockade was 1.35%.

Q: For `Cc1cc[c]([Sb]2[O]C(CO)C(C(O)C(O)C(=O)O)[O]2)cc1` (centres undefined), which hERG blockade is on record?
A: Its hERG blockade is -4.77%.

Q: How did the hERG blockade turn out when `C[As+](C)(c1ccc(Br)c([N+](=O)[O-])c1)c1ccc(Br)c([N+](=O)[O-])c1.O=[N+]([O-])[O-]` was run?
A: The hERG blockade was 13.6%.

Q: `COC(=O)c1c(C)ccc2c(O)c3c(cc12)C(=O)c1c2c(cc(O)c1C3=O)C1(C)OC(C)(O2)C(O)C(N(C)C)C1O` (centres undefined) was tested. Which hERG blockade did it give?
A: Its hERG blockade is 18.8%.

Q: For `CC(C)CC(=O)CC(O)C(Cl)(Cl)Cl` (centres undefined), which hERG blockade is on record?
A: Its hERG blockade is -17%.

Q: Which hERG blockade does the source give for `CC12CCC(O)CC1CCC1C2CCC2(C)C(C(=O)CC(O)C(F)(F)F)CCC12` (centres undefined) here?
A: The hERG blockade was -1.73%.

Q: Which hERG blockade does the source give for `COc1ccc(CC(N)c2ccc(OC)cc2)cc1` (centres undefined) here?
A: The hERG blockade was 16.9%.
